According to PubChem BioAssay AID1159580 (chemical genetic matrix, 2015):
Hit rate of the full screen: of about 5,500 compounds, about 2,000 (36%) were called active. Roughly 18% stayed inconclusive and do not appear here. Rule as the data show it: active = normalized growth mostly below about 0.91 (no sharp cut-off); inconclusive = no clear call, values can overlap the other calls; inactive = mostly above about 0.92. The list shows a part of the results.

Experiment: chemical genetic growth profiling, strain panel (AID 1159580);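 also: tested at 20 µM; growth read once vehicle control cultures reached saturation at 30 °C; 1 = growth at the plate median or of vehicle wells; lower values mean less growth of the strain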
Details: S. cerevisiae deletion strains, growth OD

Measured: normalized growth

S=C(N/N=C\c1ccc(Cl)cc1)N/N=C\c1ccc(Cl)cc1
inactive: locus YAR019C, strain CDC15, hits give low values 0.957 | locus YBL105C, strain PKC1, hits give low values 0.962 | locus YBR135W, strain CKS1, hits give low values 0.962 | locus YBR136W, strain MEC1, hits give low values 0.973 | locus YBR160W, strain CDC28, hits give low values 0.969 | locus YDL017W, strain CDC7, hits give low values 0.961 | locus YDL028C, strain MPS1, hits give low values 0.959 | locus YDL101C, strain DUN1, hits give low values 0.992 | locus YDL108W, strain KIN28, hits give low values 0.967 | locus YDL132W, strain cdc53, hits give low values 0.957 | locus YDL214C, strain PRR2, hits give low values 0.77 | locus YDR052C, strain DBF4, hits give low values 0.967 | locus YDR054C, strain cdc34, hits give low values 0.944 | locus YDR226W, strain ADK1, hits give low values 0.972 | locus YDR477W, strain SNF1, hits give low values 0.81 | locus YER133W, strain GLC7, hits give low values 0.748 | locus YFL009W, strain cdc4, hits give low values 0.952 | locus YFL029C, strain CAK1, hits give low values 0.955 | locus YFR003C, strain YPI1, hits give low values 0.965 | locus YFR019W, strain FAB1, hits give low values 0.832 | locus YFR028C, strain CDC14, hits give low values 0.963 | locus YGR040W, strain KSS1, hits give low values 0.849 | locus YGR052W, strain FMP48, hits give low values 0.779 | locus YHR079C, strain IRE1, hits give low values 0.588 | locus YHR082C, strain KSP1, hits give low values 0.817 | locus YHR205W, strain SCH9, hits give low values 0.793 | locus YIL147C, strain SLN1, hits give low values 0.966 | locus YJL095W, strain BCK1, hits give low values 0.653 | locus YJL128C, strain PBS2, hits give low values 0.991 | locus YJR016C, strain ILV3, hits give low values 0.955 | locus YJR066W, strain TOR1, hits give low values 0.596 | locus YKL048C, strain ELM1, hits give low values 0.833 | locus YKL193C, strain SDS22, hits give low values 0.961 | locus YKL203C, strain TOR2, hits give low values 0.783 | locus YLR403W, strain SFP1, hits give low values 0.738 | locus YMR001C, strain CDC5, hits give low values 0.965 | locus YMR205C, strain PFK2 (second series), hits give low values 0.746 | locus YMR277W, strain FCP1, hits give low values 0.953 | locus YNL006W, strain LST8, hits give low values 0.96 | locus YNL161W, strain CBK1, hits give low values 0.963 | locus YNL183C, strain NPR1, hits give low values 0.81 | locus YNL207W, strain RIO2, hits give low values 0.955 | locus YNL222W, strain SSU72, hits give low values 0.961 | locus YOL078W, strain AVO1, hits give low values 0.96 | locus YOL136C, strain PFK27, hits give low values 0.75 | locus YOR119C, strain RIO1, hits give low values 0.866 | locus YOR231W, strain MKK1, hits give low values 0.697 | locus YOR329C, strain SCD5, hits give low values 0.957 | locus YPL031C, strain PHO85, hits give low values 0.688 | locus YPL204W, strain HRR25, hits give low values 0.682 | locus YPL209C, strain IPL1, hits give low values 0.967 | locus YPR025C, strain CCL1, hits give low values 0.966 | locus YPR106W, strain ISR1, hits give low values 0.972 | locus YPR111W, strain DBF20, hits give low values 0.975 | strain NNK1, hits give low values 0.984 | strain TSCII, hits give low values 0.955
active: locus YER123W, strain YCK3, hits give low values 0.477 | locus YGR092W, strain DBF2, hits give low values 0.284 | locus YHR030C, strain SLT2, hits give low values 0.64 | locus YJL157C, strain FAR1, hits give low values 0.582 | locus YJR066W, strain TOR1 (second series), hits give low values 0.448 | locus YKL067W, strain YNK1, hits give low values 0.645 | locus YKL101W, strain HSL1, hits give low values 0.714 | locus YLR113W, strain HOG1, hits give low values 0.66 | locus YLR133W, strain CKI1, hits give low values 0.693 | locus YML070W, strain DAK1, hits give low values 0.663 | locus YNL020C, strain ARK1, hits give low values 0.576 | locus YNL307C, strain MCK1 (second series), hits give low values 0.469 | locus YOR061W, strain CKA2, hits give low values 0.618 | locus YPL153C, strain RAD53, hits give low values 0.654 | locus YPL256C, strain CLN2, hits give low values 0.686
